# Test results as given in PubChem BioAssay AID1626 (SRMLSC, 2009).
# Among all 220,000 compounds or so, about 2,000 (0.91%) were called active. Not shown: some 2% with an inconclusive outcome. Only a sample is shown. Entries with a potency or affinity are not part of this list. Values without a mark were called inactive. No stated cut-off is given here; in the data, inconclusive means inhibition above about 80% without an active follow-up result; inactive means below that; test concentration not stated here.
# Assay: M. tuberculosis H37Rv growth inhibitors, H37Rv strain (AID 1626);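 further: bacteria incubated seven days before Alamar blue readout; 0% = bacteria only wells and 100% = bacteria with antibiotic wells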
# Details: active compounds read high, concentration not given here
row,SMILES,inhibition [%]
1,COc1ccccc1-n1c(SCC(=O)Nc2ccccc2C)nc(O)cc1=O,-5.47
2,NNC(=O)[C@H]1C[C@@H]1c1ccccc1,-1.45
3,Cc1ccc(SC(C)c2nc(-c3ccncc3)no2)cc1 (stereo unspecified),3.66
4,O=C(Cc1ccc(Cl)c(Cl)c1)Nc1ccc2[nH]c(=O)[nH]c2c1,-1.82
5,Clc1ccc(C(c2ccccc2)N2CCNCC2)cc1 (stereo unspecified),0.35
6,CCOc1cc(/C=C/c2ccc3cccc([N+](=O)[O-])c3n2)ccc1O,-4.71
7,COc1cc(/C=C/C(=O)O)ccc1O,-3.73
8,Cc1ccc(NC(=S)N(Cc2ccccc2)C(C)C)cc1,-1.3
9,CCC(C)c1c(O)nc(SCC(=O)Nc2ccccc2)[nH]c1=O (stereo unspecified),-5.09
10,O=C(CSc1nc(O)cc(=O)[nH]1)Nc1ccc2c(c1)CCC2,6.46
11,Nc1cc(=O)[nH]c(SCC(=O)Nc2ccc3c(c2)CCC3)n1,4.78
12,CCCc1cc(=O)[nH]c(SCC(=O)Nc2ccc3c(c2)CCC3)n1,7.3
13,CCN(CC)C(=O)C(=O)Nc1ccc(Oc2ccccc2)cc1,14.4
14,CCNCc1ccc(OCc2ccccc2F)c(OC)c1,6.78
15,COc1cc(CNCCCCO)ccc1OCc1ccccc1F,0.63
16,COc1cccc(CNCCc2c[nH]c3ccccc23)c1OCc1ccccc1,52.7
17,COc1cccc(CNCCc2c[nH]c3ccccc23)c1OCc1ccc(F)cc1,28.9
18,O=C(NCCc1ccccc1)C1CC(=O)N(C2CCCCCC2)C1 (stereo unspecified),-3.62
19,COC(=O)C1=C(c2ccccc2)C[C@@H]2CC[C@H]1N2C(=O)NCC1CC1,-3.96
20,O=C(OCc1ccc(Cl)cc1)c1cnccn1,13.5
21,COC(=O)c1ccc(COC(=O)c2cnccn2)cc1,16.3

row,SMILES,inhibition [%]
1,O=[N+]([O-])c1cccc(-c2noc(-c3cccs3)n2)c1,0.93
2,O=C(NCc1n[nH]c(=S)n1Cc1ccccc1)c1ccc(Cl)cc1Cl,7.03
3,COc1cccc(C2c3c(oc4ccccc4c3=O)C(=O)N2c2ccccn2)c1 (stereo unspecified),-5.48
4,COc1cc(OC)c(S(=O)(=O)NCc2ccco2)cc1S(=O)(=O)NCc1ccco1,1.4
5,Cc1ccc(Cl)cc1NC(=O)COC(=O)c1ccc(N2CCCC2)c([N+](=O)[O-])c1,-3.66
6,Cc1cccc(-n2cc(CN3CCN(Cc4nccn4C)CC3)c(-c3cccc(F)c3)n2)c1,27
7,Cc1ccc(-c2nn(-c3cccc(F)c3)cc2CN(Cc2nccn2C)C(C)C)o1,22.5
8,CCN1CC(CN(C)Cc2cn(-c3cccc(C)c3)nc2-c2cccc(F)c2)CC1=O (stereo unspecified),15.3
9,Cc1cccc(-n2cc(CN3CCN(c4ccccn4)CC3)c(-c3cccc(F)c3)n2)c1,15.4
10,CCOC(=O)N1CCC(N(CCN(C)C)C(=S)Nc2cccc(OC)c2)CC1,10
11,CCn1ccnc1CNC(=O)c1cc(COc2ccc(F)cc2F)on1,13.2
12,CCCn1nnc(NC(=O)c2ccc(-c3cccc(Cl)c3)o2)n1,0.76
13,CC(=O)N1CCN(C(=S)c2ccc(-c3ccc(Cl)cc3)o2)CC1,4.85
14,COc1ccccc1NC(=S)NC(=O)c1ccc(-c2ccc(Cl)cc2)o1,79.3
15,CCc1nnc(NC(=O)c2ccc(-c3ccc(Cl)cc3)o2)s1,3.33
16,CCn1nnc(NC(=O)Cc2ccc(Cl)cc2)n1,-0.3
17,O=C(NC1=NCCS1)c1cc2ccccc2o1,-1.2
18,CCOC(=O)c1cc(CC)sc1N1C(=O)CC(Sc2ncccc2C(=O)O)C1=O (stereo unspecified),2.89
19,Cc1ccc(S(=O)(=O)N(C)C)cc1NC(=O)C1CCC1,-2.34
20,CCOc1ccc(N(CC(=O)Nc2c(C)cccc2C)S(=O)(=O)c2c(C)[nH]c(=O)[nH]c2=O)cc1,7.56
21,CCn1c(N2CCN(C(=O)/C=C/c3ccccc3)CC2)nc2ccccc21,0.45

row,SMILES,inhibition [%]
1,CC(C)Cn1c(N2CCN(C(=O)c3cccs3)CC2)nc2ccccc21,-13.3
2,CCOc1ccc(CC(=NCCc2ccccc2)C2=C(O)CC(C)(C)CC2=O)cc1OCC,6.31
3,CCn1c(SCC(=O)Nc2ccc3c(c2)OCCO3)nnc1-c1c[nH]c2ccccc12,-6.16
4,O=C(Nc1nnc(-c2cccs2)o1)c1ccco1,71.2
5,COc1cccc(C(=O)Nc2nnc(-c3cccs3)s2)c1,8.53
6,O=C(Nc1cccc(C(F)(F)F)c1)c1cc(-c2cccs2)on1,-6.91
7,O=C(Nc1nn[nH]n1)c1cccc(Oc2ccccc2)c1,-4.2
8,CCCCNc1ccc(S(N)(=O)=O)cc1[N+](=O)[O-],-3.02
9,COC(=O)C1C(O)=C(C=Nc2ccccc2)C(=O)CC1(C)C (stereo unspecified),18
10,COC(=O)C1C(O)=C(C=Nc2cccc3ccccc23)C(=O)CC1(C)C (stereo unspecified),55
11,CC1CCN(C(=O)c2ccc(N3CC4CC(C3)c3cccc(=O)n3C4)c([N+](=O)[O-])c2)CC1 (stereo unspecified),-2.48
12,Nc1cc(=O)[nH]c(SCC(=O)Nc2ccccc2Sc2ccccc2)n1,0.31
13,Nn1c(SCc2ccc(F)cc2)nnc1-c1cccnc1,0.75
14,Cc1cc(C)c2nc(/N=C(\N)NC(=O)c3ccccc3)nc(C)c2c1,5.97
15,Cc1ccc2nc(N=C(N)N)nc(C)c2c1,8.48
16,CCCC(=O)N/C(N)=N/c1nc(C)c2cc(C)ccc2n1,31.5
17,Cc1nc(/N=C(\N)Nc2ccccc2)nc2ccccc12,-4.15
18,O=C(NCCNC(=O)c1ccc([N+](=O)[O-])cc1)c1ccncc1,-5.65
19,O=S(=O)(Nc1cccc2cn[nH]c12)c1ccc(F)cc1,-1.2
